# Where a name gives a salt, the structure may show the parent alone.
# What was measured:
# Conditions in all cases: 10 µM; exposure time: 3 h pre-incubation + 3 h imaging
# [1] = system: Danio rerio larvae (5 dpf); experiment: habituation to 1-s acoustic pulses, difference vs DMSO (percentage points (treated minus DMSO)); higher = more of the behaviour than the DMSO vehicle control
# How it was run: (§1)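 Library drugs were diluted 1000× from DMSO stocks into egg water to reach 10 µM and applied to 5-dpf wild-type zebrafish larvae in 96-well ProxiPlates, 48 larvae per drug. The larvae stayed exposed for 3 h before imaging and for the 3 h of imaging at 28.5 °C. Behaviour scores, given in percentage points, are the treated mean minus the vehicle mean for movement and upper-half location.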
# [2] = system: Danio rerio larvae (5 dpf); experiment: activity during period 15 (no stimuli), difference vs DMSO (percentage points (treated minus DMSO)); higher = more of the behaviour than the DMSO vehicle control
# How it was run: as §1
# [3] = system: Danio rerio larvae (5 dpf); experiment: activity during first hour (no stimuli), difference vs DMSO (percentage points (treated minus DMSO)); higher = more of the behaviour than the DMSO vehicle control
# How it was run: as §1
# [4] = system: Danio rerio larvae (5 dpf); experiment: optomotor response to blue moving lines, difference vs DMSO (percentage points (treated minus DMSO)); higher = more of the behaviour than the DMSO vehicle control
# How it was run: as §1
# [5] = system: Danio rerio larvae (5 dpf); experiment: startle response to 20-s acoustic pulses, difference vs DMSO (percentage points (treated minus DMSO)); higher = more of the behaviour than the DMSO vehicle control
# How it was run: as §1
# [6] = system: Danio rerio larvae (5 dpf); experiment: excitability to 1-s acoustic pulses, difference vs DMSO (percentage points (treated minus DMSO)); higher = more of the behaviour than the DMSO vehicle control
# How it was run: as §1
# [7] = system: Danio rerio larvae (5 dpf); experiment: optomotor response to red moving lines, difference vs DMSO (percentage points (treated minus DMSO)); higher = more of the behaviour than the DMSO vehicle control
# How it was run: as §1
# [8] = system: Danio rerio larvae (5 dpf); experiment: optomotor response to green moving lines, difference vs DMSO (percentage points (treated minus DMSO)); higher = more of the behaviour than the DMSO vehicle control
# How it was run: as §1
# [9] = system: Danio rerio larvae (5 dpf); experiment: optomotor response to fast red moving lines, difference vs DMSO (percentage points (treated minus DMSO)); higher = more of the behaviour than the DMSO vehicle control
# How it was run: as §1
smiles,measurement,setting,value
CCC(C)(C)C(=O)O[C@H]1C[C@@H](C)C=C2C=C[C@H](C)[C@H](CC[C@@H]3C[C@@H](O)CC(=O)O3)[C@H]21 [Simvastatin],habituation to 1-s acoustic pulses,[1],-1.13
same,activity during period 15,[2],-3.71
same,activity during first hour,[3],7.12
same,optomotor response to blue moving lines,[4],-4.79
same,startle response to 20-s acoustic pulses,[5],3.9
Cc1cccc(CN2CCN(C(c3ccccc3)c3ccc(Cl)cc3)CC2)c1 (configuration not stated) [Meclizine dihydrochloride],excitability to 1-s acoustic pulses,[6],9.5
same,optomotor response to red moving lines,[7],-10.1
same,activity during period 15,[2],8.13
same,activity during first hour,[3],29.1
COc1ccccc1Oc1c(NS(=O)(=O)c2ccc(C(C)(C)C)cc2)nc(-c2ncccn2)nc1OCCO [Bosentan],excitability to 1-s acoustic pulses,[6],-1.1
same,activity during first hour,[3],1.27
same,optomotor response to blue moving lines,[4],-2.84
same,optomotor response to green moving lines,[8],-5.7
same,startle response to 20-s acoustic pulses,[5],6.71
COc1ccccc1OCC(O)CN1CCN(CC(=O)Nc2c(C)cccc2C)CC1 (configuration not stated) [Ranolazine dihydrochloride],optomotor response to red moving lines,[7],9.27
same,activity during first hour,[3],10.4
same,optomotor response to blue moving lines,[4],13.8
same,optomotor response,[9],9.26
COc1c(C)c2c(c(O)c1C/C=C(\C)CCC(=O)OCCN1CCOCC1)C(=O)OC2 [Mycophenolate mofetil],excitability to 1-s acoustic pulses,[6],0.817
same,optomotor response to red moving lines,[7],12.2
same,activity during first hour,[3],-1.93
same,optomotor response to blue moving lines,[4],16.8
same,startle response to 20-s acoustic pulses,[5],3.73
Nc1nc2c(ncn2COCCO)c(=O)[nH]1 [Acyclovir],optomotor response to red moving lines,[7],1.94
same,activity during first hour,[3],-2
same,optomotor response to blue moving lines,[4],10.2
CN1CC(=O)N2[C@H](c3ccc4c(c3)OCO4)c3[nH]c4ccccc4c3C[C@@H]2C1=O [Tadalafil],habituation to 1-s acoustic pulses,[1],-1.05
same,optomotor response to red moving lines,[7],-0.75
same,activity during first hour,[3],11
same,startle response to 20-s acoustic pulses,[5],7.96
CN(C)CCC[C@@]1(c2ccc(F)cc2)OCc2cc(C#N)ccc21 [Escitalopram oxalate],optomotor response to red moving lines,[7],-7.88
COc1c(C)c2c(c(O)c1C/C=C(\C)CCC(=O)O)C(=O)OC2 [Mycophenolic acid],habituation to 1-s acoustic pulses,[1],1.78
same,activity during period 15,[2],9.46
same,activity during first hour,[3],2.64
same,optomotor response to green moving lines,[8],-1.15
CC1CNc2c(cccc2S(=O)(=O)N[C@@H](CCCNC(=N)N)C(=O)N2CC[C@@H](C)C[C@@H]2C(=O)O)C1 (some centres not stated) [Argatroban],activity during first hour,[3],4.69
same,optomotor response,[9],-3.36
N#Cc1ccc2[nH]cc(CCCCN3CCN(c4ccc5oc(C(N)=O)cc5c4)CC3)c2c1 [Vilazodone hydrochloride],excitability to 1-s acoustic pulses,[6],16.8
same,activity during period 15,[2],-28.4
same,activity during first hour,[3],-24.1
same,optomotor response to green moving lines,[8],-30.3
same,startle response to 20-s acoustic pulses,[5],-6.5
O=C(O)c1cc(/N=N/c2ccc(S(=O)(=O)Nc3ccccn3)cc2)ccc1O [Sulfasalazine],activity during first hour,[3],13.5
same,optomotor response to green moving lines,[8],0.416
same,startle response to 20-s acoustic pulses,[5],-1.02
same,optomotor response,[9],-5.17
CC(C)C(=O)OCC(=O)[C@@]12O[C@H](C3CCCCC3)O[C@@H]1C[C@H]1[C@@H]3CCC4=CC(=O)C=C[C@]4(C)[C@H]3[C@@H](O)C[C@@]12C [Ciclesonide],excitability to 1-s acoustic pulses,[6],4.96
same,activity during period 15,[2],-5.84
same,activity during first hour,[3],-9.57
same,optomotor response to green moving lines,[8],-7.98
same,startle response to 20-s acoustic pulses,[5],-4.94
Nc1ncn([C@@H]2O[C@H](CO)[C@@H](O)[C@H]2O)c(=O)n1 [5-Azacytidine],optomotor response to red moving lines,[7],5.02
Cn1nnc2c(C(N)=O)ncn2c1=O [Temozolomide],excitability to 1-s acoustic pulses,[6],-2.39
same,activity during first hour,[3],7.11
same,optomotor response,[9],-10.8
CNC(=O)c1cc(Oc2ccc(NC(=O)Nc3ccc(Cl)c(C(F)(F)F)c3)cc2)ccn1 [Sorafenib],habituation to 1-s acoustic pulses,[1],-8.29
same,excitability to 1-s acoustic pulses,[6],14.4
same,optomotor response to red moving lines,[7],-10.7
same,optomotor response to blue moving lines,[4],-18.5
same,startle response to 20-s acoustic pulses,[5],-4.57
same,optomotor response,[9],-21.1
Nc1nc(NC2CC2)c2ncn([C@H]3C=C[C@@H](CO)C3)c2n1 [Abacavir hemisulfate],activity during first hour,[3],8.55
same,optomotor response to green moving lines,[8],6.07
CC1=Nc2ccc(Cl)cc2S(=O)(=O)N1 [Diazoxide],excitability to 1-s acoustic pulses,[6],0.689
same,activity during first hour,[3],6.7
same,optomotor response to green moving lines,[8],7.27
same,startle response to 20-s acoustic pulses,[5],-3.68
CN1CCN2c3ncccc3Cc3ccccc3C2C1 (configuration not stated) [Mirtazapine],activity during first hour,[3],11.7
same,optomotor response,[9],-5.17
CCOC(=O)C1=C(C)NC(C)=C(C(=O)OC)C1c1cccc(Cl)c1Cl (configuration not stated) [Felodipine],activity during first hour,[3],-12.9
same,optomotor response to green moving lines,[8],-6.01
same,optomotor response,[9],-15.9
OCCN(CCO)c1nc(N2CCCCC2)c2nc(N(CCO)CCO)nc(N3CCCCC3)c2n1 [Dipyridamole],excitability to 1-s acoustic pulses,[6],-3.05
same,activity during first hour,[3],-0.789
CC(=O)Oc1cc2c(s1)CCN(C(C(=O)C1CC1)c1ccccc1F)C2 (configuration not stated) [Prasugrel],activity during first hour,[3],-1.24
same,optomotor response to blue moving lines,[4],3.83
same,startle response to 20-s acoustic pulses,[5],-10.9
CC/C(=C(\c1ccccc1)c1ccc(OCCN(C)C)cc1)c1ccccc1 [Tamoxifen citrate],excitability to 1-s acoustic pulses,[6],4.58
same,optomotor response to red moving lines,[7],-11
same,optomotor response to blue moving lines,[4],-14.3
same,optomotor response to green moving lines,[8],-10
Brc1c(NC2=NCCN2)ccc2nccnc12,excitability to 1-s acoustic pulses,[6],7.01
same,optomotor response to red moving lines,[7],17.8
same,optomotor response to blue moving lines,[4],7.07
same,optomotor response to green moving lines,[8],10.3
Cc1ccc(NC(=O)c2ccc(CN3CCN(C)CC3)cc2)cc1Nc1nccc(-c2cccnc2)n1 [Imatinib mesylate],habituation to 1-s acoustic pulses,[1],3.16
same,activity during first hour,[3],-12.5
same,optomotor response to green moving lines,[8],-13.4
C[C@H](Cc1cc2c(c(C(N)=O)c1)N(CCCO)CC2)NCCOc1ccccc1OCC(F)(F)F [Silodosin],habituation to 1-s acoustic pulses,[1],7.97
same,excitability to 1-s acoustic pulses,[6],21.7
same,activity during first hour,[3],-1.39
CC(C)CN(C[C@@H](O)[C@H](Cc1ccccc1)NC(=O)O[C@H]1CO[C@H]2OCC[C@H]21)S(=O)(=O)c1ccc(N)cc1 [Darunavir],excitability to 1-s acoustic pulses,[6],-1.74
same,activity during first hour,[3],12.6
same,optomotor response to green moving lines,[8],1.64
same,startle response to 20-s acoustic pulses,[5],-1.98
CN1CCC[C@@H]1CCO[C@](C)(c1ccccc1)c1ccc(Cl)cc1 [Clemastine fumarate],habituation to 1-s acoustic pulses,[1],-5.08
same,excitability to 1-s acoustic pulses,[6],15.4
same,activity during period 15,[2],5.26
same,activity during first hour,[3],4.9
same,startle response to 20-s acoustic pulses,[5],-7.67
Nc1nc2[nH]cc(CCc3ccc(C(=O)N[C@@H](CCC(=O)O)C(=O)O)cc3)c2c(=O)[nH]1 [Pemetrexed],optomotor response to red moving lines,[7],-7.22
same,optomotor response to blue moving lines,[4],1.87
